Data reported in PubChem BioAssay (NCATS).
Inconclusive results are not listed. A number with no mark means an inactive call. Activity calls are given as the source filed them. Calls follow the shape of the dose curve; as a rule, active = well fitted curve in the direction sought with a large enough effect; inconclusive = small, poorly fitted or top-dose-only effect, or another doubt; inactive = no such curve, though single readings can be large; an effect the other way counts as inactive or inconclusive.

Experiments:
[1] = Viability qHTS for spleen associated tyrosine kinase inhibitor (SYKi) drug resistant MV4-11 cells (AID 1963824); also: nearly all actives have a fitted effect of over 35% in size
Procedure, shortened: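 SYK-inhibitor-resistant MV4-11 AML cells were seeded at 500 per well onto compound and cultured 72 hours (37 °C, 5% CO2). CellTiter-Glo was then added, and after 10 min at room temperature, luminescence gave viability.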

[2] = Cellular viability qHTS for adrenocortical cancer (ACC) cell line SW-13 (AID 1963989); details: SW-13 ACC cells viability, CellTiter-Glo, 48 h; activity (max response): active compounds read low; also: nearly all actives have a fitted effect of over 65% in size;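 as to activity (max response): cells grown in serum-free medium with ITS supplement; % is scaled to controls: 0 for no effect and ±100 for the full control effect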
Procedure, shortened: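 Here, serum-free SW-13 cultures were dosed up to 46 uM. Following 48 h, ATP-dependent luminescence (CellTiter-Glo) reported viable cells, and logistic modeling produced IC50 values.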
Potency is read from the fitted curve at half-maximal effect.

Compound | Potency [1] | Potency [2] | activity (max response) [2] [%]
C=CC(=O)N[C@H]1CN(c2nc(Nc3cn(C)nc3OC)c3ncn(C)c3n2)C[C@@H]1F | 18.6 µM (active) | 0.199 µM (active) | –
CN[C@@H]1[C@@H](O)[C@@H](O[C@@H]2[C@@H](O)[C@H](O[C@H]3O[C@H](CN)[C@@H](O)[C@H](O)[C@H]3O)[C@@H](N)C[C@H]2NC(=O)C(O)CN)OC[C@]1(C)O (some centres not stated) | inactive | – | -3.06
CC(C)[C@H](CO)Nc1nc(Nc2ccc(C(=O)O)c(Cl)c2)c2ncn(C(C)C)c2n1 | 16.6 µM (active) | – | 10.6
NC(=O)c1cc(F)cc2c1C(=O)N(C1CCN(C3CCC(F)(F)CC3)CC1)C2 | inactive | – | -0.81
COc1cc(S(C)(=O)=O)ccc1Nc1nc2ccc(-c3ccc(NC(=O)[C@H](C)c4ccc(F)cc4)cc3)cn2n1 | 0.468 µM (active) | – | -19.6
CCCC[C@@H](C=O)NC(=O)[C@H](CC(C)C)NC(=O)OCc1ccccc1 | 18.6 µM (active) | – | -4.14
Cc1[nH]cnc1-c1ccc(Cl)cc1 | inactive | – | 8.54
Cc1ccc(N)cc1O | 9.69 µM (active) | – | 2.63
Cc1cccc(C)c1NC(=O)CN1CCN(CCCC(c2ccc(F)cc2)c2ccc(F)cc2)CC1 | 8.41 µM (active) | – | -13.9
C[C@H]1C[C@@H](n2c(Nc3ccc(OC(F)(F)F)cc3)nc3cc(CCC(=O)O)ccc32)CC(C)(C)C1 | 10.5 µM (active) | – | -13.1
NS(=O)(=O)c1cc2c(cc1Cl)CN(C1CCCCC1)C2=O | inactive | – | 0.796
